Experimental data from PubChem BioAssay AID686964 (The Scripps Research Institute Molecular Screening Center, 2013).
“And” between values parts separate entries of the source, which are not always exact repeats. Equal values may be shown once. Hit rate of the full screen: of about 370,000 compounds, about 1,100 (0.3%) were called active. Cut-off read from the data, not from the text of the source: active = inhibition above about 13%; inactive = the rest. Many of the other results were omitted from the sample, so actives are more common in it than they were.

Biological target: Methyl-CpG-binding domain protein 2 (Homo sapiens) (UniProt Q9UBB5)
Sequence (Q9UBB5 whole entry, looked up, the tested form may be a part): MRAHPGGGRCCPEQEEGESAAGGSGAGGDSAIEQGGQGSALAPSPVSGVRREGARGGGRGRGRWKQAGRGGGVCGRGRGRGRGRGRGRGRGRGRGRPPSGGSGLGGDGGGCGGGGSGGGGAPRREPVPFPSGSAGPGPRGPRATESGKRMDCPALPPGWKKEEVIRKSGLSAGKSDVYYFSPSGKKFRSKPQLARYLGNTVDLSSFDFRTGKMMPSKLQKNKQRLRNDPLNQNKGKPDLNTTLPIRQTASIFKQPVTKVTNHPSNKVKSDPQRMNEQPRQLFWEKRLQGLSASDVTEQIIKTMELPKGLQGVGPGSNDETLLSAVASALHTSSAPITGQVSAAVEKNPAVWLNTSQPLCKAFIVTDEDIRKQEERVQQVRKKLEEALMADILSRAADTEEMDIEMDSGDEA
Test: MBD2-DBD methyl-oligonucleotide interaction blockers – biochemical, TR-FRET, DNA-binding domain, human, primary screen (AID 686964)
Conditions: MBD2 binding to methylated oligonucleotide, at 4.4 µM, hits give high values

inhibition, inactive:
Cc1c(NS(=O)(=O)c2cccc(C(=O)Nc3ccc(SC(F)F)cc3)c2)c(=O)n(-c2ccccc2)n1C 7.59%
O=C(CSc1nc2ccccc2nc1N1CCCCC1)N1CCN(S(=O)(=O)c2cccc([N+](=O)[O-])c2)CC1 -6.32%
CCOC(=O)c1ccccc1NC(=O)COC(=O)CCC(=O)N1CCOCC1 3.48%
COc1ccc2c(CC(=O)NNC(=O)c3ccccc3F)coc2c1 -1.98%
Cc1cc(C)nc(NC(=S)N2CCN(c3ccc(C(F)(F)F)cn3)CC2)c1 -0.18%
CC(C)CC(CC(C)C)=NNC(=O)c1ccc(CSc2nncn2C)cc1 -5.89%
COc1ccc(CCNC(=O)CN(c2ccccc2)S(=O)(=O)c2ccccc2)cc1 2%
COC(=O)c1cccc(NS(C)(=O)=O)c1 -3.55%
O=C(NC1CCCCN(Cc2ccc(Cl)cc2)C1=O)c1ccc(Br)cc1 (stereo unspecified) -2.53%
CCOC(=O)C1CCCN(C(=O)c2ccc(N(C)C)cc2)CC1 (stereo unspecified) 7.99%
O=C(Cc1ccc(Br)cc1)NCCN1CCOCC1 -0.23%
COc1ccc(S(=O)(=O)N2CCOCC2)cc1NC(=O)c1ccc(OCC(C)C)c(OC)c1 0.42%
CC(=O)Nc1cccc(C(=O)OCN2C(=O)c3ccccc3C2=O)c1 6.26%
CC1CCCCC1NC(=O)c1cn(C)c2ccc(S(=O)(=O)N3CCOCC3)cc2c1=O (stereo unspecified) 0.43%
Cc1ccc(S(=O)(=O)NCCSC(C)(C)C)cc1 0.35%
CCC[C@H]1C(=O)CC[C@@]23CCCN2C(=O)CCC[C@@H]13 -0.46%
COC(=O)[C@]1(C#N)CC(=O)N(CC2CCCCC2)[C@@H]1c1ccccc1 -3.31%
O=C(CCl)NC1CCCCN(Cc2cccc(C(F)(F)F)c2)C1=O (stereo unspecified) 3.06%
CNC(=O)Nc1cc(C(C)(C)C)no1 3.32%
O=S1(=O)c2c(cccc2N2CCSCC2)Oc2ccccc2CN1Cc1cn(Cc2ccc(F)cc2)nn1 -0.08%
O=C(c1ccc(F)cc1)c1c[nH]c(C(=O)NCc2cccnc2)c1 4.31%
COC(=O)C(=Nc1ccccc1)/C(C(=O)C(=O)N(C)c1ccccc1)=C(\O)c1ccc(Cl)cc1 -5.32%
CN1C(c2ccc(F)cc2)=CS/C1=C(/C#N)c1nnc2n1-c1ccccc1SC2 -4.62%
Cc1ccc(S(=O)(=O)N(CCc2ccccc2)c2ccc3c(c2)C2CC3CCN2C(=O)OCc2ccccc2)cc1 (stereo unspecified) -6.75%
N#Cc1ccccc1CN1C(=O)S/C(=C/c2cccn2-c2cccc(C(=O)O)c2)C1=O 10.6%
CCOC(=O)C1C(c2ccc(O)cc2)NC(=O)NC1(O)C(F)(F)F (stereo unspecified) -5.62%
COC(=O)c1ccc2nc(-c3ccc(F)cc3)c(Cc3ccc(C)cc3)n2c1 3.12%
CCn1cc(C(=O)N2CC(C)CC(C)C2)c(=O)c2cc(S(=O)(=O)N3CCCC3)ccc21 (stereo unspecified) -7.45%
CCn1c(=O)n2n(c1=O)[C@@]1(C=C3CCCC[C@H]32)N=C(NC(=O)c2ccccc2)N(Cc2ccccc2)[C@H]1Cc1ccccc1 -2.62%
CC(C)(C)NC(=O)C(c1cccnc1)N(C(=O)c1cnco1)c1ccc(C(C)(C)C)cc1 (stereo unspecified) 2.09%
CCOC(=O)C1CCCN(C(=O)c2ccc(C)c(F)c2)CC1 (stereo unspecified) -3.99%
CCCCOCCCNC(=O)C[C@H]1C[C@@]2(C(=O)OC)C(=C[C@H](C(C)(C)C)O[C@@H]2C)N(CCc2ccc(OC)c(OC)c2)C1=O 2.62%
Nc1ccn([C@@H]2O[C@H](C(=O)N[C@H]3CCCCNC3=O)[C@@H](O)[C@H]2O)c(=O)n1 -2.88%
COC(=O)[C@@H]1CC(O)CN1C(=O)C12CC3CC(CC(C3)C1)C2 (stereo partly specified) 2.14%
CCC(=O)c1c(CC)c2n3c1=CC[C@H]3CC(Br)C=2 (stereo partly specified) 1.67%
COc1ccc(CSc2nnc(-c3cccc(C)c3)n2C)cc1 0%
O=C(Nc1cc(Cl)cc(Cl)c1)OCCN1CCCC12CCC(c1ccccc1)CC2 (stereo unspecified) -4.82%
CCCSc1nc2sc3c(c2c(=O)n1-c1ccc(OC)cc1)CCN(C)C3 -2%
CCSc1ccccc1C(=O)NCc1ccc(OC)cc1 -9.91%
CCCC(C(=O)OCCN(CC)CC)(c1ccccc1)c1ccccc1 0.72%
CCOc1cc(NC(=O)c2ccccc2C(=O)O)c(OCC)cc1NC(=O)c1ccccc1F 0.6%
CCCN(CC(=O)NC(=O)NC1CCCCC1)CC(=O)Nc1cc(Cl)ccc1Cl -5.45%
CCOC(=O)N1CCN(C(=O)C[C@@H]2C(=O)N(CCc3ccc(Cl)cc3)C3=CCCC[C@]32C(=O)OCC)CC1 -2%
CCOC(=O)CNC(=O)/C=C/c1c(Cl)cccc1Cl -5.98%
CN(CCc1ccccc1)C(=O)Cn1nc(-c2ccccc2)ccc1=O -0.03%
CCOC(=O)c1c(NC(=O)CCCN2CCOCC2)sc2c1CC(C)(C)OC2 0.1%
C[C@H]1[C@H](NC(=O)c2cccc(N(C)C)c2)CC[C@@]23CCCN2C(=O)CCC[C@@H]13 -0.56%
O=P(c1cccs1)(c1cccs1)c1cccs1 0.79%
COc1ccc(CNC(=O)C2CCC(CNc3c(N4CCOCC4)c(=O)c3=O)CC2)cc1 (stereo unspecified) -0.13% and -5.05%
CC1CCCN(CCOCCOc2ccccc2-c2ccccc2)C1 (stereo unspecified) -4.99%
C[C@@H]1CN([C@@H](C)CO)C(=O)c2cccc(NC(=O)Nc3cccc4ccccc34)c2O[C@H]1CN(C)S(=O)(=O)c1ccccc1F -5.98%
COc1cc(/C=C/C(=O)n2cnc3ccccc32)cc(OC)c1OC -1.66%
CSc1ccc(CNCCN2CCOCC2)cc1 2.47%
CCc1ccccc1NC(=O)CSc1nnc(-c2cccs2)o1 2.5%
CCN(C(=O)[C@@H](C1CC1)[C@@H](O)c1ccc2ccccc2c1)c1ccccc1 3.52%
COc1ccccc1C(=O)NCC(=O)OCC(=O)NNC(=O)c1ccc(Br)cc1 -6.8%
CCOc1ccc(-n2c(SCC(=O)Nc3cc(C)c(NC(=O)c4ccccc4)cc3OC)nnc2-c2cccs2)cc1 -6.74%
COC(=O)c1ccc(SCc2ccccc2)nc1 -4.53%
C=CCN1C(=O)[C@@H](CC(=O)N2CCN(C(=O)c3ccco3)CC2)[C@]2(C(=O)OC)CCCCC=C12 3.2%
O=C(CSc1nncn1-c1cccnc1)N1CCOCC1 2.16%
O=C1C(=O)N(Cc2ccc(-c3ccsc3)cc2)c2ccc(OC(F)(F)F)cc21 -3.46%
COC(=O)C1=C(C)N(Cc2ccccc2C(F)(F)F)C(=NCc2ccc(C(F)(F)F)cc2)NC1c1ccc(F)cc1 (stereo unspecified) 2.2%
CC(OC(=O)c1ccc(S(=O)(=O)N2CCOCC2)cc1)c1ccccc1 (stereo unspecified) 5.42%
COc1cccc(/C=C2\CC3(OC(C)=O)CCCN2C3)c1 (stereo unspecified) 1.18%
CCOC(=O)C1CCN(C(=O)C(C)(C)NC(=O)Nc2ccc(F)c(F)c2)CC1 -0.53%
O=C(NCCCc1ccccc1)[C@H](Cc1ccccc1)NC1(C(=O)NCCc2c[nH]c3ccccc23)CCC1 -4.2%
O=C(NS(=O)(=O)c1cccs1)[C@H]1O[C@@H](n2ccc(=O)[nH]c2=O)[C@H](O)[C@@H]1O 3.05%
CCCNc1ncnc2sc(C)c(C)c12 1.28%

inhibition, active:
COc1nc(N(C)C)nc(N2CC(=O)N(CCNS(=O)(=O)c3ccc(C)cc3)C2=N)n1 15.6%
O=c1ccc2c(-c3ccccc3S(=O)(=O)O)c3ccc(O)c(O)c3oc-2c1O 97.2%
C=C1c2c(Cl)ccc(O)c2C(O)=C2C(=O)[C@]3(O)C(O)=C(C(N)=O)C(=O)[C@@H](N(C)C)[C@@H]3[C@@H](O)C12 (stereo partly specified) 27.8%
COC(=O)c1cccc(NC(=O)c2cccc(N3C(=O)CCC3=O)c2)c1 13.4%
Cc1ccccc1NC(=O)CN1C(=O)N/C(=C\c2cccn2-c2cccc(C(=O)O)c2)C1=O 20.6%
CCOc1ccc(NC(=O)c2cc(C)nc3ccccc23)cc1 16.2%
CN(C(=O)COC(=O)c1cc(-c2ccco2)nc2ccccc12)C1CCS(=O)(=O)C1 (stereo unspecified) 17.8%
COc1ccc(OCc2cc(C(=O)NCC3(C)COC3)no2)c(Cl)c1 17.4%
C=CCN1C(=O)c2ccc(C(=O)N3CCC(C(=O)OCC)CC3)cc2C1=O 16.8%
COC(=O)c1cn(C)c2ccc(S(=O)(=O)N3CC(C)CC(C)C3)cc2c1=O (stereo unspecified) 21.1%
Nc1ccccc1C(=O)NC1CCCCNC1=O (stereo unspecified) 16.1%
COc1ccc(-n2c(C)cc(C(=O)CSc3nnc(-c4cccs4)o3)c2C)cc1 15.1%
CCOC(=O)C1C(=O)OC2(CCCC2)C1C(=O)OCC (stereo unspecified) 19.3%
CN(C)[C@@H]1C(=O)C(C(N)=O)=C(O)[C@@]2(O)C(=O)C3=C(O)c4c(O)ccc(Cl)c4[C@@H](O)[C@H]3C[C@@H]12 17.8%
Cc1cc(C)c2nc3nc(C)cc(C)c3c(N)c2c1 19.4%
COc1ccc2[nH]c3c(C)c4cc[n+](C)cc4c(C)c3c2c1 109%
CCOc1ccc(N(CC(=O)NCCOc2ccccc2OC)S(=O)(=O)c2ccccc2)cc1 15.1%
COC(=O)c1c(NC(=O)c2ccc(S(=O)(=O)N3CCOCC3)cc2)sc2c1CCN(C(C)C)C2 13.3%
